# Inconclusive results are not listed. Active and inactive are the calls of the source. How the source made its calls: active means hit-call score of the fitted dose curve at least 0.9, where 1 is the maximum; inconclusive means response in the unintended direction; inactive means score below 0.9.
# Read-out: Glyceraldehyde-3-phosphate dehydrogenase (Homo sapiens) (UniProt P04406)
# Assay: CLD_GAPDH_6hr: CellzDirect (CLD) Gene Expression Assay for Baseline Control (Glyceraldehyde 3-phosphate dehydrogenase) at 6 hours (AID 2283681)
# Method: CLD_6hr is a cell-based, multiplexed-readout assay that uses hepatocyte, a human liver primary cell, with measurements taken at 6 hours after chemical dosing in a 96-well plate.CLD_GAPDH_6hr is one of 16 assay component(s) measured or calculated from the CLD_6hr assay. It is designed to make measurements of mRNA induction, a form of inducible reporter, as detected with chemiluminescence signals by Quantitative Nuclease Protection Assay (qNPA) technology.Data from the assay component CLD_GAPDH_6hr was analyzed at the endpoint, CLD_GAPDH_6hr, in the positive analysis fitting direction relative to DMSO as the negative control and baseline of activity. Using a type of inducible reporter, gain-of-signal activity can be used to understand changes in the reporter gene as they relate to the gene GAPDH. Furthermore, this assay endpoint can be referred to as a secondary readout, because this assay has produced multiple assay endpoints where this one serves a background control function. To generalize the intended target to other relatable targets, this assay endpoint is annotated to the background measurement intended target family, where subfamily is baseline control.
# Human hepatocyte cultures were treated daily for two consecutive days with fresh dosing solutions containing appropriate concentrations of the 320 ToxCast chemicals (chemical identities were blinded to CellzDirect and other ToxCast collaborators), vehicle control (0.2% DMSO), and positive control inducers as summarized in Table 1. Due to the large number of treatment groups and chemicals examined, the ToxCast chemicals were divided into two groups (spanning two independent cultures of hepatocytes from separate donor preparations (Hu778: ToxCast plates 1 and 2; Hu776: ToxCast plates 3 and 4). Each preparation of human hepatocyte cultures was treated with respective vehicle control, medium only control, set of six positive controls/reference chemicals for the five hepatic receptor pathways, and a subset of eight of the ToxCast chemicals (indoxacarb, pyrithiobac-sodium, norflurazon, cyhalofop-butyl, methomyl, thiram, acetochlor, and propiconazole). These replicate data, coupled with internal replicates designed within the blinded ToxCast chemical library, provided additional data to evaluate interindividual differences between hepatocyte preparations and their potential impact on chemical profiles.Cell morphology and integrity were evaluated using phase-contrast microscopy as an indicator of hepatocyte cell health (Tyson & Green, 1987). Cultures for each treatment group (i.e., media, vehicle [0.2% DMSO], positive control inducers [multiple concentrations], and the ToxCast chemicals [multiple concentrations]) were observed and cell morphology was assessed relative to vehicle control cultures at each harvest time point (0, 6, 24, or 48 h). […] Images were evaluated at the conclusion of the study to assess changes in cell integrity and account for the effects of chemical exposure on uncharacteristic changes in concentration-dependent gene expression profiles. The results from these determinations of apparent cytotoxicity were annotated (yes/no) alongside the corresponding qNPA data for reference.At the conclusion of each treatment period, hepatocyte cultures (96-well) were washed with 1 volume of HBSS, lysed by addition of 25 ul ArrayPlate lysis buffer (HTG, Tucson, AZ), and 70 ul/well of Denaturation Oil, denatured by incubation at 95C for 10 min, and frozen at approximately -70C until analysis by nuclease protection assay (qNPA) (Roberts et al., 2007). For qNPA analysis, cell lysates were thawed at 50C for approximately 30 min, qNPA probes were added, and samples were incubated at 95C for 10 min to begin the detection process by denaturing the target RNA, dissociating the duplexes and secondary structure hybridization. At the conclusion of the hybridization period, S1 nuclease reagent was added to each sample to digest all nonprotected nucleotides at 50C for 60-90 min. […]
# Sequence of Glyceraldehyde-3-phosphate dehydrogenase (Homo sapiens) (P04406 whole entry, looked up): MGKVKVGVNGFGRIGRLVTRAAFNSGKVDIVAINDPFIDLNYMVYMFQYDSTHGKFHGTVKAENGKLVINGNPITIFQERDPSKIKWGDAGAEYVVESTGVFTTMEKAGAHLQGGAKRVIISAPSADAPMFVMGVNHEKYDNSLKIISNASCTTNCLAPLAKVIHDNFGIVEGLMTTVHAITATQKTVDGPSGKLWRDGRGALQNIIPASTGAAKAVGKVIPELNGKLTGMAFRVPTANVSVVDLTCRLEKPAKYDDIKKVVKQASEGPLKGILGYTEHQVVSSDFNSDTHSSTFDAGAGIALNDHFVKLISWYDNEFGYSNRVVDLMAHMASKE
row,SMILES,outcome
1,COP(=O)(OC)OC=C(Cl)Cl,inactive
2,CNC(=O)Oc1ccccc1OC(C)C,inactive
3,OCCOc1ccccc1,inactive
4,CCOc1nc(NC)nc(NC(=O)NS(=O)(=O)c2ccccc2C(=O)OC)n1,inactive
5,CCOCN(C(=O)CCl)c1c(C)cccc1CC,inactive
6,Cc1cc(C)nc(NC(=O)NS(=O)(=O)c2ccccc2C(=O)OC2COC2)n1,inactive
7,CCCN(CCOc1c(Cl)cc(Cl)cc1Cl)C(=O)n1ccnc1,inactive
8,C[C@H]1[C@H](c2ccc(Cl)cc2)SC(=O)N1C(=O)NC1CCCCC1,inactive
9,CC[C@H](C)[C@H]1O[C@]2(C=C[C@@H]1C)C[C@@H]1C[C@@H](C/C=C(\C)[C@@H](O[C@H]3C[C@H](OC)[C@@H](O[C@H]4C[C@H](OC)[C@@H](O)[C@H](C)O4)[C@H](C)O3)[C@@H](C)/C=C/C=C3\CO[C@@H]4[C@H](O)C(C)=C[C@@H](C(=O)O1)[C@]34O)O2 (tested in a mixture with another compound),inactive
10,O=C(O)COc1ccc(Cl)cc1Cl,inactive
11,[2H]C1([2H])[n+]2ccccc2-c2cccc[n+]2C1([2H])[2H],inactive
12,CN1CSC(=S)N(C)C1,inactive
13,CNC(=O)Oc1cccc(N=CN(C)C)c1,inactive
14,O=[N+]([O-])/N=C1\NCCN1Cc1ccc(Cl)nc1,inactive
15,COC(=O)c1ccccc1S(=O)(=O)NC(=O)Nc1nc(C)nc(OC)n1,inactive
16,Oc1ccc(Cl)cc1Cc1ccccc1,inactive
17,CC(C)N(C(=O)COc1nnc(C(F)(F)F)s1)c1ccc(F)cc1,inactive

row,SMILES,outcome
1,CCS(=O)(=O)c1cccnc1S(=O)(=O)NC(=O)Nc1nc(OC)cc(OC)n1,inactive
2,O=[N+]([O-])c1c(Cl)c(Cl)c(Cl)c(Cl)c1Cl,inactive
3,O=S1OCC2C(CO1)C1(Cl)C(Cl)=C(Cl)C2(Cl)C1(Cl)Cl (stereo not drawn),inactive
4,Oc1cc(Cl)ccc1Oc1ccc(Cl)cc1Cl,inactive
5,COC(=O)c1ccccc1S(=O)(=O)NC(=O)N(C)c1nc(C)nc(OC)n1,inactive
6,CCC(C)(C)C(=O)OC1=C(c2ccc(Cl)cc2Cl)C(=O)OC12CCCCC2,inactive
7,Clc1ccccc1-c1nnc(-c2ccccc2Cl)nn1,inactive
8,O=C(O)CCCOc1ccc(Cl)cc1Cl,inactive
9,CC(C)(C)C(O)C(Oc1ccc(Cl)cc1)n1cncn1 (stereo not drawn),inactive
10,CC1(C)C(C=C(Cl)Cl)C1C(=O)OC(C#N)c1ccc(F)c(Oc2ccccc2)c1 (stereo not drawn),inactive
11,O=C1c2ccccc2C(=O)N1SC(Cl)(Cl)Cl,inactive
12,O=C(O)C(F)(F)C(F)(F)C(F)(F)C(F)(F)C(F)(F)C(F)(F)C(F)(F)F,inactive
13,CNC(=O)CSP(=S)(OC)OC,inactive
14,N#CN,inactive
15,COc1cc(OC)nc(NC(=O)NS(=O)(=O)c2cc(NC=O)ccc2C(=O)N(C)C)n1,inactive
16,CC(C)(C)C(O)/C(=C\c1ccc(Cl)cc1Cl)n1cncn1 (stereo not drawn),inactive

# — PubChem BioAssay (EPA / NIEHS)
